Reference: the supplement of paper PMC10338343
± gives the standard deviation. Over roughly 8,200 sequences, “pre-steady-state target cleavage rate” has its median near 0.024; the highest 2% begin near 1.3. Only a selection was taken, and the highest values are over-represented in it overall.

System: MIWI (PIWIL1) piRISC loaded with L1MC piRNA (30 nt)
Experiment: pre-steady-state target cleavage rate (min^-1); MIWI and MILI are mouse PIWI proteins and EfPiwi is from a freshwater sponge; tags in brackets are library labels; higher = faster piRNA-guided slicing of the target
Conditions: guide: L1MC piRNA 5'p-UAACUAAAUACUAUGCAAGCUGUAGGUCCU
Experimental: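 Cleave-'n-Seq: a library of target RNAs (target site embedded in constant flanks, ACAGCATTCCGCGTTAGTGATATCCG... 5' flank; DNA-blocked outside the site) at 0.1 nM was incubated with 1 nM active mouse MILI or MIWI piRISC (synthetic 5'-monophosphorylated piRNA guide) with or without 500 nM mouse GTSF1 at 33 °C for 1 min to 16 h. Uncleaved targets were sequenced and normalised to non-target controls, and the pooled three trials were fitted to a burst-and-steady-state model to give the pre-steady-state cleavage rate (min^-1; k3 is constrained to at most 1e-4). Sequence is the target site only; target names encode pairing extent (gX:gY) and contiguous / 1-mismatch / 2-mismatch / bulge geometry. Fits with R² ≤ 0 are excluded.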

[1] = auxiliary factor: 500 nM mouse GTSF1
[2] = auxiliary factor: none (no GTSF1)

| Sequence | pre-steady-state target cleavage rate [1] | pre-steady-state target cleavage rate [2] |
| --- | --- | --- |
| UCGACCUACAACUUGCAUAGUAUUUAGUUA | 1.33 ± 0.041 | 0.0746 ± 0.015 |
| UGGACCUACAGCUUGCAUAGUAUAAACAAA | 0.14 ± 0.028 |  |
| UGCACCUACUGCUUGCAUAGUAUUUAGUUA | 1.16 ± 0.097 | 0.0725 ± 0.014 |
| AGAGACCUACAGCUUGCAUAGUAUUUAGUUA | 1.46 ± 0.067 | 0.091 ± 0.017 |
| UCGACCUACAGCUGCAUAGUAUUUAGUUA | 1.3 ± 0.079 | 0.00665 ± 0.0025 |
| UCCUGCUGCAGCUUGCAUAGUAUUUAGUUA | 1.27 ± 0.058 | 0.0512 ± 0.011 |
| UCCACCUACAGCUUGCAUAGUAUUUAGUUG [g2:g27:cont:t1G] | 0.399 ± 0.047 | 0.0371 ± 0.0065 |
| UCCACCUACAGCUUGCAAAGUAUUUAGUUA | 0.937 ± 0.044 | 0.0318 ± 0.0069 |
| UCCUGGAACAGCUUGCAUAGUAUUUAGUAA | 0.685 ± 0.046 | 0.0337 ± 0.0083 |
| AGGACCUUACAGCUUGCAUAGUAUUUAGUUA | 1.33 ± 0.06 | 0.0925 ± 0.016 |
| UCGACCUACAGCUUGUCAUAGUAUUUAGUUA | 0.742 ± 0.083 | 0.00458 ± 0.0029 |
| UGGACCUACAGCUUGCUUAGUAUUUAGUUA | 1.56 ± 0.094 | 0.0426 ± 0.011 |
| UGGACGUUCAGCUUGCAUAGUAUUUAGUUA | 1.37 ± 0.052 | 0.0691 ± 0.012 |
| UGGACCUACAGCUUGCAUAGUAUUUAGUUA [g2:g29:cont:t1A] | 1.61 ± 0.09 | 0.0718 ± 0.013 |
| UCGAUCCUACAGCUUGCAUAGUAUUUAGUUA | 1.49 ± 0.042 | 0.0686 ± 0.013 |
| UCCUCCUACAGCUUGCAUAGUAUUUAGAUUA | 0.342 ± 0.031 | 0.0121 ± 0.0024 |
| UGGACCUACAGGAUGCAUAGUAUUUACAAA | 0.216 ± 0.039 |  |
| UCCACGUUCAGCUUGCAUAGUAUUUAGUUA | 1.42 ± 0.057 | 0.0658 ± 0.011 |
| UCCUGGAUCAGCUUGCAUAGUAUUUAGUUC [g2:g22:cont:t1C] | 1.14 ± 0.052 | 0.0609 ± 0.012 |
| UCCUGGUACAGGCUUGCAUAGUAUUUAGUUA | 0.498 ± 0.059 | 0.0384 ± 0.0089 |
| UCCUGGAACAUGCUUGCAUAGUAUUUAGUUA | 0.696 ± 0.028 | 0.0566 ± 0.011 |
| UGGACCACAGCUUGCAUAGUAUUUAGUUA | 1.47 ± 0.083 | 0.0744 ± 0.015 |
| UGCUCCUACAGCUUGCAUAGUAUUUAGUAA | 1.07 ± 0.045 | 0.0382 ± 0.0079 |
| AGGACCUACAGCUUGCAUAGUAUUAUAGUUA | 1.05 ± 0.078 | 0.0707 ± 0.015 |
| UCCACCAUCAGCUUGCAUAGUAUUUAGUAA | 0.68 ± 0.029 | 0.0248 ± 0.0047 |
| AGCUGCUACAGCUUGCAUAGUAUUUAGUAA | 0.977 ± 0.11 | 0.0202 ± 0.0038 |
| AGGACGAUCAGCUUGCAUAGUAUUUAGAAA | 0.384 ± 0.061 | 0.0104 ± 0.0037 |

| Sequence | pre-steady-state target cleavage rate [1] | pre-steady-state target cleavage rate [2] |
| --- | --- | --- |
| AGGACGAUCAGCUUGCAUAGUAUUUAGUAA | 1.02 ± 0.12 | 0.0692 ± 0.015 |
| UCCUGGAUGUGCAUGCAUAGUAUUUAGUAA | 0.0251 ± 0.0072 | 0.00346 ± 0.0025 |
| UCCUGCUACAGCUUGCCUAGUAUUUAGUUA | 0.886 ± 0.057 | 0.0207 ± 0.0037 |
| UCCUGGAUCAGCUUGCAUAGUAUUUUGAUA | 0.17 ± 0.032 | 0.0123 ± 0.004 |
| UCCUGGAUGAGCUUGCAUGGUAUUUAGUUA | 0.743 ± 0.043 | 0.0817 ± 0.02 |
| UCGAGCUACAGCUUGCAUAGUAUUUAGAUA | 0.443 ± 0.041 | 0.0206 ± 0.0046 |
| UCCUGGAUGUCGAACGUAAGUAUUUAUUA | < 0.0001 | < 0.0001 |
| UGGACCUUCAGCUUGCAUAGUAUAUAGUUA | 1 ± 0.053 | 0.0376 ± 0.0085 |
| AGGACCUACAGGUUCCAUAGUAUUUAGUUA | 0.659 ± 0.17 |  |
| AGGUCCUACAGCUUGCAUAGUAUUUAGUUA | 1.43 ± 0.054 | 0.111 ± 0.019 |
| UCGACCUACACGUUGCAUAGUAUUUUCAAA | 0.224 ± 0.036 |  |
| UCCUGGAUCAGCUUGCAUAGUAUUUAGUUG [g2:g22:cont:t1G] | 1.05 ± 0.12 | 0.0362 ± 0.0084 |
| UCCUCGAACAGCUUGCAUAGUAUUUAGUUA | 1.39 ± 0.039 | 0.0825 ± 0.015 |
| UCCUGGAUGUCGAUGCAUAGUAUUUGAGUUA | 0.0114 ± 0.0044 |  |
| UCCUCCUACAGCUUGCAUAGUAUUUAGUUC [g2:g26:cont:t1C] | 1.09 ± 0.039 | 0.0511 ± 0.011 |
| AGGACCUAGAGCUUGCAUAGUAAUUAGUUA | 0.747 ± 0.047 | 0.0277 ± 0.0076 |
| AGGACCUACAGCUGCAUAGUAUUUAGUUA | 1.15 ± 0.068 | 0.0107 ± 0.0029 |
| UCGUCCUACACCUUGCAUAGUAUUUAGUUA | 0.986 ± 0.045 | 0.0586 ± 0.0084 |
| UGGACCUACAGCUUGCAUAGUAUUAAGUAA | 0.335 ± 0.037 | 0.0164 ± 0.0052 |
| UCCUGGAUGAGCUUGCAUAGUAUUUAGUAUA | 0.702 ± 0.054 | 0.0165 ± 0.0055 |
| UCGACCUACGGCUUGCAUAGUAUUUAGUUA | 1.35 ± 0.053 | 0.069 ± 0.011 |
| UCCACGUACAGCUAGCAUAGUAUUUAGUUA | 0.815 ± 0.028 | 0.0177 ± 0.0033 |
| UCCUGGAACAGCUUCAUAGUAUUUAGUUA | 0.95 ± 0.051 | 0.00772 ± 0.0027 |
| UCCUCGAACAGCUUGCAUAGUAUUUAGAAA | 0.474 ± 0.043 | 0.00694 ± 0.0025 |
| UCCACCUACACGUUGCAUAGUAUUUUCAAA | 0.22 ± 0.036 |  |
| UCCUGGAUGAGCUAGCAUAGUAUUUAGAAA | 0.124 ± 0.029 |  |
| UCCUGGAUCAGCUUGGAUAGUAUUAAGUUA | 0.258 ± 0.033 | 0.0129 ± 0.0046 |

| Sequence | pre-steady-state target cleavage rate [1] | pre-steady-state target cleavage rate [2] |
| --- | --- | --- |
| AGGACCUACAGCUUGGAUAGUAUUUAGUAA | 1.02 ± 0.063 | 0.0552 ± 0.012 |
| UCCUCCUACAGCUUGCAUAAUAUUUAGUUA | 0.52 ± 0.03 | 0.0234 ± 0.0044 |
| UCCACCUACAGCUUCCAUAGAAUUUAGUUA | 0.0393 ± 0.015 |  |
| UCGACCUACAGCUUGCUAGUAUUUAGUUA | 0.219 ± 0.061 |  |
| UCCUCCUACACCUUCCAUAGUAUUUAGUUA | 0.0661 ± 0.024 |  |
| UGGACCUACAGCUUGCAUAGUAUUUAGUUU [g2:g29:cont:t1U] | 1.62 ± 0.082 | 0.0974 ± 0.02 |
| UCGACGUACAGCUUGCUUAGUAUUUAGUUA | 1.63 ± 0.09 | 0.0366 ± 0.0073 |
| AGGACCUACAGCUUGCAUAGUAAUUAGAAA | 0.475 ± 0.071 | 0.00445 ± 0.0038 |
| UGGACCUACAGCUUGCAAAGUAUUUAGUUA | 1.36 ± 0.058 | 0.0474 ± 0.0097 |
| UCGGACCUACAGCUUGCAUAGUAUUUAGUUA | 1.37 ± 0.097 | 0.0616 ± 0.01 |
| UCGACCUACAGCCUUGCAUAGUAUUUAGUUA | 1.28 ± 0.046 | 0.0668 ± 0.014 |
| UCCUCCUACAGCUUGCAAAGUUUUUAGUUA | 0.352 ± 0.029 | 0.0137 ± 0.0033 |
| UCGACCUACAGGUUGGAUAGUAUUUAGUUA | 1.16 ± 0.11 | 0.0308 ± 0.0056 |
| UCGAGGAACAGCUUGCAUAGUAUUUAGUUA | 1.02 ± 0.076 | 0.057 ± 0.011 |
| UGGACCUACAGGAAGCAUAGUAUUUAGUUA | 0.994 ± 0.094 | 0.00926 ± 0.0024 |
| UCGACCUACAGGCUUGCAUAGUAUUUAGUUA | 1.07 ± 0.045 | 0.07 ± 0.011 |
| UCGUCCUACAGCUUGCAUAGUAAUUAGUUA | 0.874 ± 0.027 | 0.0282 ± 0.006 |
| UGGACCUACAGCUUGCAUAGUAUUAGUUA | 0.172 ± 0.032 | 0.00299 ± 0.0019 |
| AGGACCUACUGCUUGCAUUGUAUUUAGUUA | 0.892 ± 0.03 | 0.0384 ± 0.008 |
| UCGACCUCAGCUUGCAUAGUAUUUAGUUA | 1.38 ± 0.056 | 0.064 ± 0.013 |
| UCGACCUUCAGCUUGCAAAGUAUUUAGUUA | 1.33 ± 0.045 | 0.0401 ± 0.0087 |
| UCCUGGAACAGCUUGGUAAGUAUUUAGUUA | 0.00797 ± 0.0031 |  |
| UCCUGGUUCAGCUUGCAUAGUAUUUAGUAA | 0.528 ± 0.055 | 0.0354 ± 0.008 |
| UGGACCUACAGCUUGCAUGUAUUUAGUUA | 0.353 ± 0.055 | 0.00423 ± 0.0025 |
| UGGACGUACAGCUUGCAUAGUUUUUAGUUA | 0.35 ± 0.015 | 0.0389 ± 0.0097 |
